# According to PubChem BioAssay (NCI):
# Compounds without any hit were thinned out: in the full panel of roughly 79,000, 15% have a hit. Unmarked numbers belong to inactive results. Active and inactive are the calls of the source. Cut-off read from the data, not from the text of the source: active = growth inhibition above about 70%; inactive = the rest.
# Legend:
# [1] = NCI Yeast Anticancer Drug Screen. Data for the rad52 strain (AID 147);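 note: 0% = growth of vehicle-treated control cultures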; settings: S. cerevisiae rad52 mutant growth inhibition, stronger effect = higher value
# Summary of the method: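 Inhibition of yeast growth, referenced to vehicle controls, was the measured output for a strain with defective DNA damage repair.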
# [2] = NCI Yeast Anticancer Drug Screen. Data for the wt1 strain (AID 149);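 note: 0% = growth of vehicle-treated wt1 cultures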; settings: S. cerevisiae wt1 strain (SPY 50644) growth inhibition, stronger effect = higher value
# Summary of the method: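 wt1 yeast, compound-treated; % growth inhibition vs vehicle control.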
# [3] = NCI Yeast Anticancer Drug Screen. Data for the rad50 strain (AID 155);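 note: 0% = growth of vehicle-only cultures of the same strain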; settings: S. cerevisiae rad50 strain growth inhibition, stronger effect = higher value
# Summary of the method: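 Genetically altered yeast (DNA repair pathway); compound treatment; growth inhibition vs vehicle ctrl.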
# [4] = NCI Yeast Anticancer Drug Screen. Data for the mec2-1 strain (AID 157); settings: S. cerevisiae mec2-1 strain, stronger effect = higher value
# Summary of the method: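 Each compound was tested on mec2-1 yeast, a strain altered in DNA damage repair or cell cycle control. Growth inhibition is reported relative to vehicle.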
# [5] = NCI Yeast Anticancer Drug Screen. Data for the rad14 strain (AID 159);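 note: 0% = growth of vehicle-treated control cultures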; settings: S. cerevisiae rad14 strain growth inhibition, stronger effect = higher value
# Summary of the method: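 Test compounds were applied to a repair-deficient yeast strain. Its growth was then compared with that of cultures given vehicle alone, and inhibition was expressed relative to those controls.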
# [6] = NCI Yeast Anticancer Drug Screen. Data for the sgs1 mgt1 strain (AID 161);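 note: 0% = growth of cultures given vehicle only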; settings: S. cerevisiae sgs1 mgt1 strain, stronger effect = higher value
# Summary of the method: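 Inhibition of yeast growth, normalised to vehicle-treated controls, is reported for a strain bearing genetic alterations in DNA damage repair.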
# [7] = NCI Yeast Anticancer Drug Screen. Data for the CLN2oe strain (AID 163);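 note: 0% = growth of vehicle-only control cultures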; settings: S. cerevisiae CLN2oe strain, stronger effect = higher value
# Summary of the method: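 First, the altered yeast strain was treated with each compound; second, its growth was measured; finally, inhibition was derived by comparison with vehicle controls.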
# [8] = NCI Yeast Anticancer Drug Screen. Data for the cln2 rad14 strain (AID 165);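 note: 0% = growth equal to vehicle treated cultures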; settings: S. cerevisiae cln2 rad14 strain, stronger effect = higher value
# Summary of the method: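 Test compounds were added to cln2 rad14 yeast cultures; inhibition of growth was then determined by comparison with vehicle treatment.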
# [9] = NCI Yeast Anticancer Drug Screen. Data for the mlh1 strain (AID 171);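 note: 0% = growth of vehicle-treated control cultures of the same strain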; settings: S. cerevisiae mlh1 strain growth inhibition, stronger effect = higher value
# Summary of the method: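 Inhibition values reflect reduced yeast growth in the presence of compound, referenced to vehicle controls, using a strain chosen for its alteration in DNA repair or cell cycle control.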
# [10] = NCI Yeast Anticancer Drug Screen. Data for the sgs1 strain (AID 173);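 note: 0% = growth of vehicle-only control cultures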; settings: S. cerevisiae sgs1 mutant, stronger effect = higher value
# Summary of the method: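 Vehicle-treated cultures served as reference for growth inhibition of a yeast strain altered in DNA damage repair or cell cycle control after compound exposure.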
# [11] = NCI Yeast Anticancer Drug Screen. Data for the mlh1 rad18 strain (AID 175); settings: S. cerevisiae mlh1 rad18 strain growth inhibition, stronger effect = higher value
# Summary of the method: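 Inhibition values reflect reduced growth of mutant yeast versus vehicle-treated controls following compound exposure; the mutations affect DNA damage repair.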
# [12] = NCI Yeast Anticancer Drug Screen. Data for the rad18 strain (AID 177); settings: S. cerevisiae rad18 mutant growth inhibition, stronger effect = higher value
# Summary of the method: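 Steps: expose repair-mutant yeast to compound; measure growth; express as inhibition relative to vehicle control.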
# [13] = NCI Yeast Anticancer Drug Screen. Data for the mgt1 strain (AID 153); settings: S. cerevisiae mgt1 mutant growth inhibition, stronger effect = higher value
# Summary of the method: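 In the mgt1 strain, test compounds were added and growth inhibition was determined relative to vehicle-treated controls.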
# [14] = NCI Yeast Anticancer Drug Screen. Data for the bub3 strain (AID 167); settings: S. cerevisiae bub3 mutant strain, stronger effect = higher value
# Summary of the method: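 Yeast carrying a defined mutation is treated with each compound, and growth is compared with that of vehicle-exposed cells to give inhibition.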
# [15] = NCI Yeast Anticancer Drug Screen. Data for the wt2 strain (AID 169);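 note: 0% = growth of vehicle-treated yeast cultures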; settings: S. cerevisiae wt2 strain growth inhibition, stronger effect = higher value
# Summary of the method: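 The panel's yeast strains carry defined changes in DNA repair or cell cycle genes. Each strain is grown with compound, and growth loss is scored relative to vehicle.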
# [16] = at 5.0 µM (retest, dose inferred, filed as 0.5)
# [17] = at 50.0 µM (retest, dose inferred, filed as 5.0)
smiles,measurement,setting,value
OC1(c2ccccc2)CSC2=Nc3ccccc3C3CCN1N23 (stereo not drawn),growth inhibition,[1]; at 1.2 µM,-41%
same,growth inhibition,[1]; at 3.7 µM,-50%
same,growth inhibition,[1]; at 11.0 µM,-45%
same,growth inhibition,[1]; at 33.0 µM,-29%
same,growth inhibition,[1]; at 100.0 µM,91% (active)
same,growth inhibition,[2]; at 1.2 µM,-82%
same,growth inhibition,[2]; at 3.7 µM,-83%
same,growth inhibition,[2]; at 11.0 µM,-89%
same,growth inhibition,[2]; at 33.0 µM,-33%
same,growth inhibition,[2]; at 100.0 µM,95% (active)
same,growth inhibition,[3]; at 1.2 µM,-66%
same,growth inhibition,[3]; at 3.7 µM,-75%
same,growth inhibition,[3]; [16],24%
same,growth inhibition,[3]; at 11.0 µM,-61%
same,growth inhibition,[3]; at 33.0 µM,-20%
same,growth inhibition,[3]; [17],47%
same,growth inhibition,[3]; at 50.0 µM,51.5%
same,growth inhibition,[3]; at 100.0 µM,92% (active)
same,growth inhibition,[4]; at 1.2 µM,-86%
same,growth inhibition,[4]; at 3.7 µM,-71%
same,growth inhibition,[4]; [16],12%
same,growth inhibition,[4]; at 11.0 µM,-91%
same,growth inhibition,[4]; at 33.0 µM,-21%
same,growth inhibition,[4]; [17],40%
same,growth inhibition,[4]; at 50.0 µM,43.7%
same,growth inhibition,[4]; at 100.0 µM,93% (active)
same,growth inhibition,[5]; at 1.2 µM,-51%
same,growth inhibition,[5]; at 3.7 µM,-32%
same,growth inhibition,[5]; at 11.0 µM,-36%
same,growth inhibition,[5]; at 33.0 µM,13%
same,growth inhibition,[5]; at 100.0 µM,94% (active)
same,growth inhibition,[6]; [16],27%
same,growth inhibition,[6]; [17],51%
same,growth inhibition,[6]; at 50.0 µM,80.2% (active)
same,growth inhibition,[7]; at 1.2 µM,-23%
same,growth inhibition,[7]; at 3.7 µM,-16%
same,growth inhibition,[7]; at 11.0 µM,-46%
same,growth inhibition,[7]; at 33.0 µM,2%
same,growth inhibition,[7]; at 100.0 µM,93% (active)
same,growth inhibition,[8]; [16],25%
same,growth inhibition,[8]; [17],40%
same,growth inhibition,[8]; at 50.0 µM,16.4%
same,growth inhibition,[9]; at 1.2 µM,-81%
same,growth inhibition,[9]; at 3.7 µM,-100%
same,growth inhibition,[9]; at 11.0 µM,-63%
same,growth inhibition,[9]; at 33.0 µM,58%
same,growth inhibition,[9]; at 100.0 µM,93% (active)
same,growth inhibition,[10]; at 1.2 µM,-23%
same,growth inhibition,[10]; at 3.7 µM,-55%
same,growth inhibition,[10]; at 11.0 µM,-42%
same,growth inhibition,[10]; at 33.0 µM,18%
same,growth inhibition,[10]; at 100.0 µM,94% (active)
same,growth inhibition,[11]; [16],23%
same,growth inhibition,[11]; [17],78% (active)
same,growth inhibition,[11]; at 50.0 µM,80.7% (active)
same,growth inhibition,[12]; at 1.2 µM,-65%
same,growth inhibition,[12]; at 3.7 µM,-55%
same,growth inhibition,[12]; at 11.0 µM,-70%
same,growth inhibition,[12]; at 33.0 µM,-21%
same,growth inhibition,[12]; at 100.0 µM,92% (active)
CCOC(=O)c1cc(-c2ccc(Cl)cc2)c([N+](=O)[O-])n1C,growth inhibition,[1]; at 1.2 µM,12%
same,growth inhibition,[1]; at 3.7 µM,24%
same,growth inhibition,[1]; at 11.0 µM,41%
same,growth inhibition,[1]; at 33.0 µM,90% (active)
same,growth inhibition,[1]; at 100.0 µM,96% (active)
same,growth inhibition,[2]; at 1.2 µM,1%
same,growth inhibition,[2]; at 3.7 µM,3%
same,growth inhibition,[2]; at 11.0 µM,13%
same,growth inhibition,[2]; at 33.0 µM,68%
same,growth inhibition,[2]; at 100.0 µM,96% (active)
same,growth inhibition,[13]; at 1.2 µM,-10%
same,growth inhibition,[13]; at 3.7 µM,-2%
same,growth inhibition,[13]; at 11.0 µM,1%
same,growth inhibition,[13]; at 33.0 µM,84% (active)
same,growth inhibition,[13]; at 100.0 µM,96% (active)
same,growth inhibition,[3]; at 1.2 µM,9%
same,growth inhibition,[3]; at 3.7 µM,26%
same,growth inhibition,[3]; [16],-12%
same,growth inhibition,[3]; at 11.0 µM,34%
same,growth inhibition,[3]; at 33.0 µM,89% (active)
same,growth inhibition,[3]; [17],97% (active)
same,growth inhibition,[3]; at 50.0 µM,88.4% (active)
same,growth inhibition,[3]; at 100.0 µM,95% (active)
same,growth inhibition,[4]; at 1.2 µM,15%
same,growth inhibition,[4]; at 3.7 µM,23%
same,growth inhibition,[4]; [16],-8%
same,growth inhibition,[4]; at 11.0 µM,23%
same,growth inhibition,[4]; at 33.0 µM,96% (active)
same,growth inhibition,[4]; [17],96% (active)
same,growth inhibition,[4]; at 50.0 µM,90.3% (active)
same,growth inhibition,[4]; at 100.0 µM,96% (active)
same,growth inhibition,[5]; at 1.2 µM,-8%
same,growth inhibition,[5]; at 3.7 µM,-4%
same,growth inhibition,[5]; at 11.0 µM,11%
same,growth inhibition,[5]; at 33.0 µM,76% (active)
same,growth inhibition,[5]; at 100.0 µM,95% (active)
same,growth inhibition,[6]; [16],10%
same,growth inhibition,[6]; [17],50%
same,growth inhibition,[6]; at 50.0 µM,91.7% (active)
same,growth inhibition,[7]; at 1.2 µM,10%
same,growth inhibition,[7]; at 3.7 µM,-3%
same,growth inhibition,[7]; at 11.0 µM,7%
same,growth inhibition,[7]; at 33.0 µM,60%
same,growth inhibition,[7]; at 100.0 µM,96% (active)
same,growth inhibition,[8]; [16],15%
same,growth inhibition,[8]; [17],95% (active)
same,growth inhibition,[8]; at 50.0 µM,89% (active)
same,growth inhibition,[14]; at 1.2 µM,-6%
same,growth inhibition,[14]; at 3.7 µM,-29%
same,growth inhibition,[14]; [16],-22%
same,growth inhibition,[14]; at 11.0 µM,-9%
same,growth inhibition,[14]; at 33.0 µM,74% (active)
same,growth inhibition,[14]; [17],97% (active)
same,growth inhibition,[14]; at 50.0 µM,85.3% (active)
same,growth inhibition,[14]; at 100.0 µM,95% (active)
same,growth inhibition,[15]; at 1.2 µM,6%
same,growth inhibition,[15]; at 3.7 µM,13%
same,growth inhibition,[15]; at 11.0 µM,13%
same,growth inhibition,[15]; at 33.0 µM,70% (active)
same,growth inhibition,[15]; at 100.0 µM,97% (active)
same,growth inhibition,[9]; at 1.2 µM,28%
same,growth inhibition,[9]; at 3.7 µM,36%
same,growth inhibition,[9]; at 11.0 µM,56%
same,growth inhibition,[9]; at 33.0 µM,94% (active)
same,growth inhibition,[9]; at 100.0 µM,96% (active)
same,growth inhibition,[10]; at 1.2 µM,27%
same,growth inhibition,[10]; at 3.7 µM,29%
same,growth inhibition,[10]; at 11.0 µM,58%
same,growth inhibition,[10]; at 33.0 µM,97% (active)
same,growth inhibition,[10]; at 100.0 µM,98% (active)
same,growth inhibition,[11]; [16],45%
same,growth inhibition,[11]; [17],97% (active)
same,growth inhibition,[11]; at 50.0 µM,87.9% (active)
same,growth inhibition,[12]; at 1.2 µM,3%
same,growth inhibition,[12]; at 3.7 µM,37%
same,growth inhibition,[12]; at 11.0 µM,71% (active)
same,growth inhibition,[12]; at 33.0 µM,95% (active)
same,growth inhibition,[12]; at 100.0 µM,96% (active)
